# Compound activity (PubChem BioAssay)
# The full list was thinned out, with hits kept by preference.
# Methyltransferases: Primary Screen for Target Class Profiling of Small Molecule Inhibitors of Methyltransferases; hit rate 3.9% among 25,000; calls only at 40 µM; purified enzyme, MTase-Glo SAH luminescence; active compounds read low; call rule not given here
#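 Each enzyme was assayed with SAM and its substrate. SAH formation detected by MTase-Glo luminescence; single-point 40 uM screen[…].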
# Active calls of the source: *; i = inactive; + = active, no number. % is set by controls: 0 for no effect and ±100 for the full control effect.
SMILES,Methyltransferases
C=Cc1ccc(Cn2nc3n(CCc4ccccc4)c(=O)c4ccccc4n3c2=O)cc1,i
CC1(C(=O)NCc2ccc(Cl)cc2)Cn2c(ccc2-c2ccco2)C(=O)N1CCc1ccco1 (stereo not drawn),i
Cc1ccc(Cn2c(=O)c3ccccc3n3c(CCC(=O)NCCCN4CCCC4=O)nnc23)cc1,i
CC(C)c1ccc(N2C(=O)c3ccccc3CC2(C)C(=O)NCc2ccccc2)cc1 (stereo not drawn),i
CC(C)(C)c1cc2n(n1)CC(C)(C(=O)NCc1ccccc1)N(Cc1cccc(F)c1)C2=O (stereo not drawn),i
CC1CCCC(NC(=O)C2(C)Cn3c(cc4sccc43)C(=O)N2CCCc2ccccc2)C1C (stereo not drawn),i
Oc1ccc(CNc2ccccc2F)c2cccnc12,+
CCCc1nc(CN(CC)C(=O)c2ccc(NC(=O)C3CCC3)cc2)no1,i
COc1ccc(C(=O)Nc2ccc3c(c2)C(=O)N(C)C2=NCCN23)cc1OC,i
CC(=O)NCCCCn1c2c(c3ccccc31)C(=O)NCC2,+
CCC(C)NC(=O)c1ccc2c(=O)n(C)c3nnc(SCC(=O)c4cc(C)ccc4C)n3c2c1 (stereo not drawn),i
Cc1cc(=O)oc2cc(NC(=O)[C@H](CCC(=O)O)NC(=O)[C@H](CC(C)C)NC(=O)[C@H](CC(C)C)NC(=O)OCc3ccccc3)ccc12,+
Cc1ccccc1Sc1ccc(/C=C2\SC(=S)NC2=O)cc1[N+](=O)[O-],+
CC(C)Oc1ccc(CN2C(=O)c3ccc(-c4ccco4)n3CC2(C)C(=O)NC2CCCC2)cc1 (stereo not drawn),i
CN1C(=O)c2cc(C(=O)NC3CCCc4ccccc43)nn2CC1(C)C(=O)NC1CCCCCC1 (stereo not drawn),i
COc1ccc(-c2cc3n(n2)CC(C)(C(=O)NCc2ccccc2)N(c2cccc(F)c2)C3=O)cc1 (stereo not drawn),i
CC12CCC3c4ccc(OC5OC(C(=O)O)C(O)C(O)C5O)cc4CCC3C1CCC2O (stereo not drawn),i
CCC(C)NC(=O)c1ccc2c(=O)n(C)c3nn(Cc4ccccc4)c(=O)n3c2c1 (stereo not drawn),i
CC1CC(C)CN(CCCN2C(=O)c3nc4ccccc4n3CC2(C)C(=O)NC2CCCCCC2)C1 (stereo not drawn),i
CC(=O)/C=C/C1(O)C(C)=CC(=O)CC1(C)C (stereo not drawn),i
Cc1ccc(Cn2c(=O)c3ccccc3n3c(=O)n(CC(=O)c4ccc(C)cc4)nc23)cc1,i
CC(C)Oc1ccc(CN2C(=O)c3nc4ccccc4n3CC2(C)C(=O)NC2CCCCCC2)cc1 (stereo not drawn),i
O=C(/C=C/c1ccc(O)c(O)c1)OCc1ccccc1O[C@@H]1O[C@H](CO)[C@@H](O)[C@H](O)[C@H]1O,i
CC(CCc1ccccc1)NCC(O)c1ccc(O)c(C(N)=O)c1 (stereo not drawn),i
CC1(C(=O)NC2CCCC2)Cn2c(nc3ccccc32)C(=O)N1Cc1ccco1 (stereo not drawn),i
SMILES,Methyltransferases
CCCN1C(=O)c2cc(C(=O)N3CCN(C4CCCCC4)CC3)nn2CC1(C)C(=O)NC1CCCC1 (stereo not drawn),i
O=C1c2ccccc2C(=O)c2cc(S(=O)(=O)N(CCO)CCO)ccc21,+
CC1CCC(NC(=O)C2(C)Cc3ccccc3C(=O)N2CCc2ccccc2)CC1 (stereo not drawn),i
COc1ccc(-c2cc3n(n2)CC(C)(C(=O)NCc2ccccc2OC)N(c2ccc(Cl)cc2C)C3=O)cc1 (stereo not drawn),i
CCOCCCNC(=O)N1Cc2c(sc3c2CCCC3)-n2cccc2C1c1ccccc1 (stereo not drawn),i
CC(C)CCn1c(=O)c2ccccc2n2c(=O)n(Cc3ccc(F)cc3)nc12,i
CCOc1ccc(C2c3cccn3-c3sc4c(c3CN2C(=O)Nc2ccc(F)cc2F)CCCC4)cc1 (stereo not drawn),i
CN(C)CCc1c[nH]c2ccc(C[C@H]3COC(=O)N3)cc12,i
CCOc1ccc(Nc2nc3c(S(=O)(=O)c4ccccc4)nnn3c3ccccc23)cc1,i
CC1=CC(=O)CC(C)(C)[C@@]1(O)/C=C/C(C)O[C@@H]1O[C@H](CO)[C@@H](O)[C@H](O)[C@H]1O (stereo partly drawn),i
CCCn1c(=O)c2ccc(C(=O)NCC(C)C)cc2n2c(SCC(=O)c3ccc(OC)cc3)nnc12,i
CCCn1c(=O)c2ccc(C(=O)NC(C)CC)cc2n2c(SCC(=O)c3ccccc3)nnc12 (stereo not drawn),i
Cc1csc(CN(C)C(=O)CC(c2ccccc2)c2ccc3c(c2)OCO3)n1 (stereo not drawn),i
O=C(Nc1ccncc1)c1cc([N+](=O)[O-])ccc1Cl,i
Cn1c(CNc2ccc(C(=N)N)cc2)nc2cc(C(=O)N(CCC(=O)O)c3ccccn3)ccc21,+
